Bioassay records (PubChem)
Hits are enriched below; roughly 31% of the tested compounds scored in any of these assays.
CYP2C19 inhib: inhibitors of human CYP2C19 | CYP2C19 Supersomes, luciferin-H EGE luminescence, 30 min | AID 778 | hit rate 21% among 96,000 | P33261 | inhibition, % at 5 µM;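 active means CYP2C19 inhibition above a set limit at 5 µM in the primary screen, cut at about 50% in these data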
Target sequence (P33261 whole entry, looked up): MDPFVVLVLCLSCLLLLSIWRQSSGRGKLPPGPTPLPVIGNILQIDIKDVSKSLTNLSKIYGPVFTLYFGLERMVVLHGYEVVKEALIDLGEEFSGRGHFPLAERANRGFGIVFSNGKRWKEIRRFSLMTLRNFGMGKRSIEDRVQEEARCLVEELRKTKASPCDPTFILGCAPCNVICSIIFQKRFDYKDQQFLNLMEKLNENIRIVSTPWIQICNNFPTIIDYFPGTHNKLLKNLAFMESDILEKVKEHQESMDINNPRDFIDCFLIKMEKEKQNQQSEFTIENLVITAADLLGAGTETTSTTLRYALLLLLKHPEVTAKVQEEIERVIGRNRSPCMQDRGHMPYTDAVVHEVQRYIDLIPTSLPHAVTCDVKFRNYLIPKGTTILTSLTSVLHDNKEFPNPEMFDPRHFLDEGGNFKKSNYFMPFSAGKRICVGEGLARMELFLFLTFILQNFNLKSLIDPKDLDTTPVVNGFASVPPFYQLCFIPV
CYP2C9 activ: CYP2C9 (human) activation | activation factor at 5 µM | recombinant CYP2C9, luciferin-H conversion, luminescence; active compounds read high; factor 1 = untreated enzyme, 0 = blocked | hit rate 1.4% among 96,000 | P11712;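 active means activation factor of 2 or more for CYP2C9 at a 5 µM dose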
CYP2C9 inhib: blocks human cytochrome P450 2C9. AID 777. inhibition, % at 5 µM. CYP2C9 Supersomes, luciferin-H conversion, luminescence. hit rate 20% among 96,000. P11712;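 active means blocking of liver enzyme CYP2C9 beyond about 50% at 5 µM, limit read from the data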
PLAP act: activates human placental alkaline phosphatase | activation fold at 20 µM | purified PLAP enzyme, luminescent substrate read-out; active compounds read high | AID 696 | hit rate 1.2% among 96,000 | P05187; in the data active means activation fold above about 2
CYP2C19 act: activators of human cytochrome P450 2C19; P33261; recombinant CYP2C19, luciferin-H EGE luminescence; active compounds read high; 0 = fully inhibited enzyme, 1 = untreated enzyme; activation factor at 5 µM; 96,000 tested, under 10 active; AID 1025;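 active means activation factor of at least 2 at 5 µM in the primary screen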
A number is an active result; - = inactive.

SMILES	CYP2C19 inhib	CYP2C9 activ	CYP2C9 inhib	PLAP act	CYP2C19 act
CCCC(NC(=O)CNC(=O)C(C)(C)C)C(=O)O (centres undefined)	-	-	-	-	-
CCOC(=O)c1cc2sccc2n1CC(=O)N1CCN(C(=O)c2ccco2)CC1	-	-	-	-	-
COc1ccccc1-n1nnnc1SCC(=O)Nc1cc(C)on1	65.4	-	-	-	-
Cc1nnc(SCC(=O)NCc2ccc3c(c2)OCO3)s1	-	-	-	-	-
CNc1cc(N2CCCCCC2)ccc1[N+](=O)[O-]	51	-	-	-	-
COc1ccc(C2C(C#N)=C(N)Oc3cc(C)n(CCN4CCOCC4)c(=O)c32)cc1OC (centres undefined)	-	-	-	-	-
CC1CCCCN1S(=O)(=O)c1ccc(NC(=O)c2ccco2)cc1 (centres undefined)	59	-	72	-	-
CCc1ccc(C(=O)COC(=O)c2cnccn2)cc1	-	-	-	-	-
COc1cccc(SCc2noc(C(=O)NC(C)C)c2C(=O)O)c1	-	-	61	-	-
O=C(CN(c1ccc(Cl)cc1)S(=O)(=O)c1ccccc1)N/N=C/c1ccco1	98	-	82	-	-
O=[N+]([O-])c1ccc(N2CCN(S(=O)(=O)c3ccccc3)CC2)cc1NCCN1CCOCC1	55	-	70	-	-
CCN(CC)S(=O)(=O)c1ccc(Oc2ccc(S(=O)(=O)N(CC)CC)cc2)cc1	67	-	87	-	-
Cc1ccc(NC(=O)CC2Oc3ccccc3NC2=O)c(C)c1 (centres undefined)	-	-	-	-	-
CCOC(=O)c1c(C)[nH]c(C(=O)CSc2nc3ccccc3o2)c1C	-	-	-	-	-
COc1cccc(-c2nc(NC(C)(C)C)c3ccccc3n2)c1O	-	-	84	-	-
O=C(CCC(=O)N(CC(=O)NC1CCCC1)Cc1ccc2c(c1)OCO2)Nc1ccccn1	-	-	89	-	-
O=C(Nc1cccc(Cl)c1N1CCCC1)c1cc2ccccc2o1	-	-	63.9	-	-
O=C(c1noc2c1CCc1ccccc1-2)N1CCc2ccccc2C1	60.2	-	-	-	-
CC(Sc1nnc(-c2ccc(Cl)cc2)n1C)C(N)=O (centres undefined)	-	-	-	-	-
COC(=O)C1=C(C)N(c2ccccc2)/C(=C/c2cccs2)C1=O	-	-	-	-	-
NC(=O)c1ccc(-n2nnnc2SCC(=O)Nc2ccccc2-c2ccccc2)cc1	-	-	-	-	-
COc1ccc(C(=O)c2coc3ccc(O)c(CN4CCCCC4)c23)cc1	-	-	-	-	-
CCOc1ccc2c(c1)sc(=NC(=O)C1CC1)n2C	-	-	-	-	-
CCCS(=O)(=O)c1c(S(=O)(=O)CCC)c2cc(CC)ccn2c1C(=O)OC	-	-	-	-	-
Oc1ccc2oc3c(c2c1/C=N/n1cnnc1)CCCC3	-	-	63	-	-
SMILES	CYP2C19 inhib	CYP2C9 activ	CYP2C9 inhib	PLAP act	CYP2C19 act
CCc1cccc(CC)c1N(COC)C(=O)Cn1nnc2ccccc21	82	-	100	-	-
COc1ccc(-c2nc(CS(=O)CC(=O)NCc3ccco3)c(C)o2)cc1 (centres undefined)	-	-	-	-	-
O=C(CN1CCN(Cc2cccc(Cl)c2)C1=O)NCc1ccccn1	-	-	-	-	-
N#Cc1c(-c2ccccc2)c(-c2ccccc2)nn(CC(=O)NNC(=O)Nc2ccccc2)c1=O	-	-	53	-	-
Fc1ccc(Cl)cc1/C=N/n1cnnc1SCc1ccccc1	66.0	-	-	-	-
Cc1nn(C)c(C)c1C(=O)NN	-	-	-	-	-
COc1ccc(NC(=O)CC2C(=O)N(CCc3ccccc3)C(=S)N2Cc2cccnc2)cc1 (centres undefined)	89.5	-	91.7	-	-
COc1cccc(Nc2nc(-c3cccc(N4C(=O)c5ccccc5C4=O)c3)cs2)c1	-	-	62.5	-	-
O=C1CCCCCC1C1(O)C(=O)Nc2ccc(Br)cc21 (centres undefined)	52	-	-	-	-
COc1ccc(-c2nnc(-c3ccc(N(C)C)cc3)o2)cc1	-	-	-	-	-
N#Cc1cn(CC(=O)N2CCCC2)c2ccccc12	-	-	-	-	-
Clc1ccc(NC2(c3nnnn3C3CCCCC3)CCCCC2)cc1	-	-	-	-	-
COc1ccc(NC(=O)c2ccco2)cc1NC(=O)c1ccc(C)cc1	-	-	-	-	-
Cc1ccc(S(=O)(=O)c2c(C)nn(C(C)(C)C)c2OC(=O)c2cccs2)cc1	93.9	-	90.3	-	-
COc1ccc(CNC(=O)C(c2cccs2)N(C(=O)c2csnn2)C2CC2)cc1 (centres undefined)	-	-	-	-	-
Cc1cc(C)n2nc[n+](C)c2n1	-	-	-	-	-
O=C(c1ccc2c(c1)OCO2)N(c1ccc(Cl)cc1)C1C=CS(=O)(=O)C1 (centres undefined)	69.5	-	-	-	-
COc1cccc(NC(=O)N[C@@H](Cc2ccccc2)C(=O)O)c1	-	-	-	-	-
Cc1cccc(C)c1OCc1nnc(SCC(=O)NCc2ccccc2)o1	-	-	-	-	-
COc1ccc2c(c1)Sc1ccccc1N2CCN(C)C	57	-	-	-	-
O=C(NCC1CCCO1)C1CCCCN1S(=O)(=O)c1ccc(F)cc1 (centres undefined)	-	-	-	-	-
CC(C)Cn1cnc2c(c(-c3ccccc3)c(-c3ccccc3)n2Cc2ccco2)c1=N	-	-	-	-	-
CC(C)N(Cc1nc(-c2ccccc2)no1)C(=O)C(C)(C)C	51.6	-	-	-	-
CCOc1ccc(N(CC(=O)NCc2cccc(OC)c2)S(=O)(=O)c2c(C)noc2C)cc1	60	-	-	-	-
CC1(c2ccccc2)NC(=O)N(CC(=O)NC(=O)NC2CCCC2)C1=O (centres undefined)	53	-	-	-	-
SMILES	CYP2C19 inhib	CYP2C9 activ	CYP2C9 inhib	PLAP act	CYP2C19 act
O=c1c2ccccc2nc(SCc2nnc(-c3ccccc3)o2)n1-c1ccc(F)cc1F	77	-	99	-	-
Cn1c(SCC(=O)NCC2CCCO2)nnc1-c1c[nH]c2ccccc12 (centres undefined)	-	-	-	-	-
COc1ccc(C(=O)N2CCCC2)cc1S(=O)(=O)N1CCOCC1	-	-	-	-	-
CCC(=O)Nc1ccc(S(=O)(=O)Nc2cccnc2)cc1	-	-	-	-	-
COC(=O)c1cn(CCOc2ccccc2F)c2ccccc12	97.7	-	99.4	-	-
CCCCCC(=O)N1CCN(CCN=CC2=C(O)CC(c3cccs3)CC2=O)CC1 (centres undefined)	-	-	-	-	-
O=S(=O)(Nc1ccc(C(F)(F)F)cc1)c1cnc[nH]1	98.8	-	99.5	-	-
COc1ccc(NC(=O)C(C)N2c3cccc4cccc(c34)S2(=O)=O)cc1 (centres undefined)	67	-	-	-	-
C=CCn1c(SCC(=O)Nc2ccc3c(c2)OCO3)nnc1-c1ccccc1O	-	-	-	-	-
N#CC1=C(N)OC2=C(C(=O)CCC2)C1c1ccccc1 (centres undefined)	-	-	-	-	-
CCN(CC)S(=O)(=O)c1ccc(Cl)c(OC)c1	89	2.4	-	-	-
O=C(NCCCN1CCC(Cc2ccccc2)CC1)C1CCN(S(=O)(=O)N2CCOCC2)CC1	-	-	-	-	-
Cc1n[nH]c(C)c1S(=O)(=O)N(CC(=O)Nc1ccc2c(c1)OCCO2)c1ccc(C(C)C)cc1	-	-	68	2	-
